Laboratory results reported in PubChem BioAssay AID1049 (The Scripps Research Institute Molecular Screening Center, 2008).
Among all 200,000 compounds or so, about 780 (0.39%) were called active. Shown is part of a subset that was picked to be rich in actives. Values without a mark were called inactive. Rule as the data show it: active = TR-FRET ratio above about 2000; inactive = the rest.

Experiment: detection-format interference in TR-FRET ratio – biochemical, artefact control for PPARgamma SRC-2 agonist project, primary screen (AID 1049)
Details: TR-FRET artefact counter-screen; at 8 µM; active compounds read high
`Cn1c(-c2sccc2OCc2cccc(C(F)(F)F)c2)n[nH]c1=S` gave a TR-FRET ratio of 1690.
Compound `Cc1cc(OCCN2CCCC2)cc(C(C)C)c1` has a TR-FRET ratio of 1530.
With `Cc1cc(C)c2c(c1)cc(C)c1nnc(SCC(=O)Nc3cc(C)on3)n12` the TR-FRET ratio was 1970 (active).
Work on `O=C(/C=C/c1ccccc1[N+](=O)[O-])OC1CCCCC1=O` (stereo not drawn) yielded a TR-FRET ratio of 1570.
Compound `CCn1cc(C(=O)Nc2cc(C)ccc2C)c(=O)c2ccc(C)nc21` has a TR-FRET ratio of 1650.
`COc1cc(C2C(C(=O)c3ccc(C)o3)=C(O)C(=O)N2CCc2ccccc2)ccc1O` (stereo not drawn) showed a TR-FRET ratio of 1530.
In the case of `CCC1CCCCN1C(=S)Nc1ccc(C(C)=O)cc1` (stereo not drawn), the TR-FRET ratio was 1340.
In the case of `COc1cccc(CN2CCNC(=O)C2CC(=O)N(C)CCc2ccccn2)c1` (stereo not drawn), the TR-FRET ratio was 1620.
With `O=C(O)Cc1sc(-c2ccccc2)nc1-c1cccs1` the TR-FRET ratio was 2400 (active).
`Cc1cc(C)c2c(NC(=O)C3CC3)nn(C)c2n1` gave a TR-FRET ratio of 1370.
Work on `CC(NC(=S)Nc1ccc(S(N)(=O)=O)cc1)c1ccc2c(c1)OCO2` (stereo not drawn) yielded a TR-FRET ratio of 1640.
Compound `O=C(NCc1ccco1)c1cc2sccc2n1Cc1ccc(F)cc1` has a TR-FRET ratio of 1520.
`COc1cc2c(cc1OC)C(C(C)C)=NC(C)(C)C2` gave a TR-FRET ratio of 1430.
In the case of `COc1ccc2c(Cl)c(-c3nnco3)sc2c1`, the TR-FRET ratio was 2130 (active).
In the case of `CC(C)(C)NC(=O)C(=O)NN=C1CCCCCCC1`, the TR-FRET ratio was 1240.
With `Cc1ccccc1-n1nc(C)c2c1N=C1C(Cl)=CC(Cl)=CN1C2c1ccc(C(=O)O)cc1` (stereo not drawn) the TR-FRET ratio was 1440.
`Nc1nnc(SCC(=O)Nc2ccc3nc(SCC(=O)Nc4ccccc4)sc3c2)s1` showed a TR-FRET ratio of 1750.
Compound `Cc1nnc(SCc2cccc(Cl)c2)n(N)c1=O` has a TR-FRET ratio of 1460.
In the case of `Cc1cccc2cc(CN(Cc3ccc4c(c3)OCO4)Cc3nnnn3C3CCCC3)c(=O)[nH]c12`, the TR-FRET ratio was 2020 (active).
In the case of `CCc1ccc(CN(C)Cc2nc(Cc3ccccc3)no2)nc1`, the TR-FRET ratio was 1650.
With `O=C(c1ccncc1)c1ccc([N+](=O)[O-])cc1` the TR-FRET ratio was 1700.
With `O=C(Nc1cccc(O)c1)c1ccc(C(=O)c2ccccc2)o1` the TR-FRET ratio was 1480.
For `COc1cc(C2C(C(=O)c3ccc(C)o3)=C(O)C(=O)N2Cc2cccnc2)ccc1O` (stereo not drawn), the TR-FRET ratio was 1570.
For `COc1ccc(OC)c(C(=O)CSc2nnc(-c3cccs3)o2)c1`, the TR-FRET ratio was 1750.
`Cc1c(Cc2ccccc2)c(=O)oc2cc(OCC(N)=O)ccc12` gave a TR-FRET ratio of 1400.
For `OCC1(CCc2ccccc2)CCN(Cc2ccc3nsnc3c2)CC1`, the TR-FRET ratio was 2040 (active).
With `CCCOc1ccc(NC(=O)C2OC3OC(C)(C)OC3C3OC(C)(C)OC23)cc1` (stereo not drawn) the TR-FRET ratio was 1480.
`O=C1NC(c2ccccc2)=NC1(Nc1ccccn1)C(F)(F)F` (stereo not drawn) showed a TR-FRET ratio of 1690.
Compound `CCc1nnc(NS(=O)(=O)c2ccc(N=Cc3c(C)[nH]n(-c4ccc(C)cc4)c3=O)cc2)s1` has a TR-FRET ratio of 1630.
For `CCCOc1ccc(C2C(C(=O)c3ccc(C)o3)=C(O)C(=O)N2CCCn2ccnc2)cc1` (stereo not drawn), the TR-FRET ratio was 2170 (active).
For `N#Cc1c2c(c(-c3ccccc3)[nH]c1=O)CCCC2`, the TR-FRET ratio was 1620.
Work on `CSc1ncccc1C(=O)OCc1ccc(Br)cc1` yielded a TR-FRET ratio of 1680.
In the case of `Cn1c(=O)cc(SCC(=O)N2CCCC2)c2cc(Cl)ccc21`, the TR-FRET ratio was 2940 (active).
In the case of `Cc1ccc(S(=O)(=O)N2CCOCC2)cc1NC(=O)CSc1nnc(N)s1`, the TR-FRET ratio was 1520.
In the case of `c1ccc(CSc2ncnc3c2sc2nc(N4CCOCC4)c4c(c23)CCCC4)cc1`, the TR-FRET ratio was 2910 (active).
For `CN(C)c1ccnc(Oc2ccc(F)cc2)c1C#N`, the TR-FRET ratio was 1800.
`Cc1cc([N+](=O)[O-])nn1CCCC(=O)Nc1cccnc1Cl` gave a TR-FRET ratio of 1580.
`O=C(Nc1c2c(nc3ccccc13)CCCC2)c1ccccc1Br` showed a TR-FRET ratio of 1590.
In the case of `COc1ccc(Cl)cc1C(=O)NCc1cn(C)nc1C`, the TR-FRET ratio was 1670.
With `Cc1ccc(-n2[nH]c(C)c(/C=N/N3C(=O)c4cccc5cccc(c45)C3=O)c2=O)cc1` the TR-FRET ratio was 1510.
With `C/C=C(\C)C(=O)NCCN1C2=NC[C@H](Cc3ccc(O)cc3)N2C[C@@H]1Cc1ccc(OC)cc1` the TR-FRET ratio was 1390.
Work on `CN(C)C(CNC(=O)c1cccc(C#N)c1)c1ccco1` (stereo not drawn) yielded a TR-FRET ratio of 1390.
Compound `COc1ccc(C2C(C#N)=C(N)N(c3ncn[nH]3)C3=C2C(=O)CCC3)cc1` (stereo not drawn) has a TR-FRET ratio of 1620.
For `CCOC(=O)c1ccc(NC(=O)c2cc(=O)[nH]c3ccccc23)cc1`, the TR-FRET ratio was 1510.
For `COc1cc(C=O)c(Br)cc1OCC(=O)NCc1ccccc1`, the TR-FRET ratio was 1530.
`O=C(CSc1nnc(SCc2ccc(Cl)cc2)s1)N/N=C/c1ccccc1Cl` showed a TR-FRET ratio of 1600.
For `COc1cc(OC)cc(C(=O)Nc2ccc(-c3nc4ccccc4o3)c(O)c2)c1`, the TR-FRET ratio was 2300 (active).
In the case of `CCN(CCCNC(=O)CSc1cc(=O)n(C)c2cc(Cl)ccc12)Cc1ccccc1`, the TR-FRET ratio was 2600 (active).
For `CCN(CCn1cccn1)Cc1nc(-c2ccc(C(=O)OC)cc2)no1`, the TR-FRET ratio was 1990 (active).
In the case of `CC(C(=O)N1CCOCC1)N1c2cccc3cccc(c23)S1(=O)=O` (stereo not drawn), the TR-FRET ratio was 2090 (active).
Compound `CCN=C1S/C(=C\c2cc(Br)ccc2OCC(=O)OCC)C(=O)N1CC` has a TR-FRET ratio of 1500.
`COc1ccc(CN2CCCC(CNC(=O)c3ccc(F)cc3)C2)cc1OC` (stereo not drawn) showed a TR-FRET ratio of 1400.
`CCOC(=O)c1ccc[n+](CC(=O)Nc2ccccc2OC(F)F)c1` gave a TR-FRET ratio of 1350.
Work on `COc1cc(/C=C/C(=O)OCC(=O)NC(=O)NCc2ccccc2)ccc1OCC#N` yielded a TR-FRET ratio of 1430.
For `Cc1ccc(N2C(=O)C(NC(=O)c3c(F)cccc3F)(C(F)(F)F)C3=C2CC(C)(C)CC3=O)cc1` (stereo not drawn), the TR-FRET ratio was 1460.
For `N#CC1(NC(=O)COc2ccc3oc4ccccc4c3c2)CCCCC1`, the TR-FRET ratio was 1590.
With `CNc1nccc(-c2ccc(Cl)cc2)c1C#N` the TR-FRET ratio was 1580.
`CCOC(=O)c1sc(NC(=O)CSc2nnc(-c3ccco3)o2)c(C(=O)OCC)c1C` showed a TR-FRET ratio of 1590.
Work on `NC1=NC(=O)C(Cc2cccc(Cl)c2)S1` (stereo not drawn) yielded a TR-FRET ratio of 1490.
With `CCN(C(=O)COc1cccnc1[N+](=O)[O-])C1CCS(=O)(=O)C1` (stereo not drawn) the TR-FRET ratio was 1550.
For `Cc1cccc(-c2ncc(CN3CCC(CO)(CCCc4ccccc4)CC3)cn2)c1`, the TR-FRET ratio was 1690.
For `COc1ccc(OC)c(Cc2nnc(CCC(=O)NC3CCCC3)o2)c1`, the TR-FRET ratio was 1590.
With `O=C(c1cc2sccc2n1Cc1ccc(F)cc1)N1CCc2ccccc21` the TR-FRET ratio was 2950 (active).
`Cc1cc(C)nc(/N=C2\NC(=O)CC(C(=O)O)N2c2ccc(Cl)cc2Cl)n1` (stereo not drawn) gave a TR-FRET ratio of 1590.
`COc1ccc2c(Cl)c(C(=O)NCc3ccco3)sc2c1` showed a TR-FRET ratio of 1570.
Compound `CCC1CO/C(=C(\C(=C(Cl)Cl)N2CCOCC2)[N+](=O)[O-])N1` (stereo not drawn) has a TR-FRET ratio of 1690.
With `Cc1ccc(CN2CCN(Cc3ccc(OCCO)cc3)CC2CCO)o1` (stereo not drawn) the TR-FRET ratio was 1600.
In the case of `COc1ccc(NC(=O)c2sc(N3CCOCC3)nc2-c2ccccc2)c(OC)c1`, the TR-FRET ratio was 1580.
